Results on ten compounds are retold here after ChEMBL document CHEMBL1157539, “Thousands of chemical starting points for antimalarial lead identification” (Nature, 2010).

What all share (assay type): functional
Assay [1] relates to Plasmodium falciparum. Briefly: GSK_TCMDC: Inhibition of Plasmodium falciparum 3D7 in whole red blood cells, using parasite LDH activity as an index of growth. Test compounds present at 2uM.
In assay [2] the test system is Plasmodium falciparum. Description: GSK_TCMDC: Inhibition of Plasmodium falciparum Dd2 in whole red blood cells, using parasite LDH activity as an index of growth. Test compounds present at 2uM.
For assay [3], the system named is HepG2. Briefly: GSK_TCMDC: Percent inhibition of human HepG2 cell line. Test compounds present at 10uM.

The term Inhibition denotes the share of the control response that was lost under treatment. Take `COc1ccc2nc3cc(Cl)ccc3c(NCc3ccccc3)c2c1.Cl`: the Inhibition in assay [1] is on record as 100%; in assay [2] it was 50%; in assay [3], 8%.
For `CCOC(=O)Cc1nc(C(=O)OCC)c(N)[nH]1.Cl`, the values for the Inhibition in assay [1], in assay [2] and in assay [3] were 94%, 24% and 2%, respectively.
For `Cc1ccccc1OCC(=O)Nc1ccc(-c2nc3cc4ccccc4cc3[nH]2)cc1`, in that order: 100%, 51% and 24%.
Taken in the same sequence, the figures for `NC(=O)c1ccc(C(=O)Nc2cccc(-c3ccc(-c4nc5cc(C(F)(F)F)ccc5[nH]4)cc3)c2)cc1` were 100%, 31% and 35%.
For `Cc1ccc(C(=O)N2CCc3cc4nccc(N5CCN6CCC[C@H]6C5)c4cc32)cc1`, the Inhibition in assay [1] worked out at 95%; in assay [2], 13%; in assay [3] it was 5%.
For the compound `CCOC(=O)N1CCN(CCCNc2c3ccc(Cl)cc3nc3ccc(OC)cc23)CC1`, the Inhibition in assay [1] was 100%; in assay [2], 100%; in assay [3] it was 52%.
Consider `CNCCNCc1cccc(-c2cccc(-c3nc4cc(F)ccc4[nH]3)c2)c1.O=C(O)C(F)(F)F`, for which the values for the Inhibition in assay [1], in assay [2] and in assay [3] were 98%, 15% and 20%, respectively.
Turning to `CNc1ccc(CNCc2cccc(-c3ccc(-c4nc5cc(C(F)(F)F)ccc5[nH]4)cc3)c2)cc1.O=C(O)C(F)(F)F`, the Inhibition in assay [1] was 100%; in assay [2] it was 100%; in assay [3], 21%.
Turning to `c1ccc(OCCOc2ccc(Nc3ccnc4cc5ccccc5cc34)cc2)cc1`, the figures for the Inhibition in assay [1], in assay [2] and in assay [3] were 100%, 96% and 44%, respectively.
For `CCOC(=O)c1ccc(NC(=O)N(Cc2ccc(-c3ccc(CN4CCNCC4)cc3)cc2)C2CCN(Cc3ccccc3)CC2)cc1.O=C(O)C(F)(F)F`, in that order: 100%, 93% and 14%.
